PubChem BioAssay (NCI)
Compounds without any hit were thinned out: in the full panel of roughly 83,000, 20% have a hit.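 Cell lines were cultured in 96-well plates, exposed to a single compound concentration, and assessed for percent growth 48 hours later.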 Values without a mark were called inactive. Calls of active or inactive are those of the source. How the source made its calls: active means growth percent below 10; inactive means the rest.

Columns and labels:
Experiment in all cases: NCI-60 one-dose screen, 48 h (100 = growth as untreated, 0 = no growth, -100 = all killed)
Details in all cases: 10 µM unless noted
SR leukemia = test system: SR leukemia
RPMI-8226 leukemia = test system: RPMI-8226 leukemia
OVCAR-8 ovarian = test system: OVCAR-8 ovarian
OVCAR-5 ovarian = test system: OVCAR-5 ovarian
OVCAR-4 ovarian = test system: OVCAR-4 ovarian
SK-OV-3 ovarian = test system: SK-OV-3 ovarian
IGROV1 ovarian = test system: IGROV1 ovarian
OVCAR-3 ovarian = test system: OVCAR-3 ovarian
HS 578T breast = test system: HS 578T breast
NCI/ADR-RES ovarian = test system: NCI/ADR-RES ovarian

Row | SMILES | growth (SR leukemia) | growth (RPMI-8226 leukemia) | growth (OVCAR-8 ovarian) | growth (OVCAR-5 ovarian) | growth (OVCAR-4 ovarian) | growth (SK-OV-3 ovarian) | growth (IGROV1 ovarian) | growth (OVCAR-3 ovarian) | growth (HS 578T breast) | growth (NCI/ADR-RES ovarian)
1 | CN1CCN(Cc2ccc(NC(=O)c3cncc(C#Cc4cncn5ccnc45)c3)cc2C(F)(F)F)CC1 | 40.8% | 54.9% | 68.8% | 48.4% | 48.5% | 88.9% | 20.4% | 83.8% | 69.6% | 93.6%
2 | COc1ccc(CCNc2nc3c(c(=O)n(Cc4ccc(Br)cc4)c(=O)n3C)n2C)cc1OC | 98.9% | 78.5% | 90.5% | 94% | 80.1% | 94.9% | 83.2% | 98.4% | 91.1% | 82.9%
3 | CC1CCNC(C)C1 (stereo not given) | 105% | 98.2% | 107% | 113% | 99.6% | 99.6% | 116% | 112% | 104% | 106%
4 | COc1cc(-c2ccc3c(c2)NC(=O)/C3=C\c2ccc[nH]2)ccc1O | 8.9% (active) | 6.57% (active) | 18.5% | 48.2% | 52.4% | 30.7% | 26.3% | 9.59% (active) | 53.9% | 12.7%
5 | Cc1cc(C)nc(SC2=C(Nc3cc(Cl)ccc3O)C(=O)N(Cc3ccccc3)C2=O)n1 | 54% [30 µM] | 36.5% [30 µM] | 76.4% [30 µM] | 123% [30 µM] | 71.2% [30 µM] | 103% [30 µM] | 83.8% [30 µM] | 88.3% [30 µM] | 82.7% [30 µM] | 74.6% [30 µM]
6 | Cc1nc(Nc2ccc(F)c(Cl)c2)sc1C(=O)O | 5.95% (active) | 5.09% (active) | 14% | 51.2% | 21.7% | 17.4% | 19.3% | 23% | 18.7% | 13.4%
7 | COc1ccc(NC2=C(Sc3nc(C)cc(C)n3)C(=O)N(Cc3ccccc3)C2=O)cc1Cl | 63.4% [30 µM] | 39.3% [30 µM] | 29.3% [30 µM] | 124% [30 µM] | 78.6% [30 µM] | 117% [30 µM] | 113% [30 µM] | 92% [30 µM] | -21.7% [30 µM] (active) | 63.5% [30 µM]
8 | COc1cc2c(cc1-c1c(C)noc1C)ncc1nc(C3CCOCC3)n([C@@H](C)COC(F)F)c12 | 28.5% | 18.4% | 45% | 65.2% | 46.4% | 2.74% (active) | 67% | 42.3% | 8.31% (active) | 50.6%
9 | CC/C=C\C[C@H](O)C/C=C1/C(=O)C=C[C@@]1(C)C/C=C\CCCC(=O)OC | 103% | 103% | 97.8% | 99.8% | 101% | 112% | 109% | 114% | 103% | 94.8%
10 | Cn1cc(-c2nonc2-c2c[nH]c3ccccc23)c2cccnc21 | 23.5% | 40.8% | 47.8% | 72.3% | 74.5% | 41.7% | 39.4% | 15.2% | 36.1% | 13%
11 | Nc1n[nH]c2ccc([C@@H]3Nc4cc5c(cc4[C@H]4C6CCC(C6)[C@@H]34)C(=O)NC5)cc12 (stereo not given in full) | 8.36% (active) | 34.6% | 21.5% | 33.1% | 30.7% | 42.1% | 12.6% | -3.29% (active) | 24.5% | 69%
12 | Nc1ccc(-c2cc3c(NCc4ccccc4)ncnc3s2)cc1 | 81.5% | 62.6% | 94% | 77% | 60.6% | 102% | 49.9% | 80% | 86.5% | 80.7%
13 | O=C1c2cccc3cccc(c23)C(=O)N1CCCCCN1CCN(CCCCCOc2ccc(-c3nc4ccc(N5CCOCC5)cc4[nH]3)cc2)CC1 | -44.1% (active) | -59% (active) | 10.6% | 158% | 83.2% | 135% | 44.3% | 105% | 107% | 25.9%
